From PubChem BioAssay (NCATS)
“And” between values parts separate entries of the source, which are not always exact repeats. Equal values may be shown once. Results filed as inconclusive are left out. The source made the active and inactive calls. Unless noted, calls come from the whole dose curve; as a rule, active = well fitted curve in the direction sought with a large enough effect; inconclusive = small, poorly fitted or top-dose-only effect, or another doubt; inactive = no such curve, though single readings can be large; an effect the other way counts as inactive or inconclusive.

What was measured:
[1] = Validation of Assay for Modulators of Lamin A Splicing (AID 1459; active = well fitted curve in the direction sought with a large enough effect in the signal ratio; the % refers to the signal ratio;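 note: cells exposed to compound for two days before reading; 0% is about no effect; ratio rise marks activators and ratio drop marks inhibitors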)
Method in brief: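 Dual-reporter HeLa S3 line (lamin A-EGFP minigene, DsRed2) treated with compounds 48 hrs, 0.5% DMSO final. Endpoint: EGFP/DsRed2 total intensity ratio from laser-scanning microplate cytometry.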

[2] = qHTS Assay for Lipid Storage Modulators (AID 1519; calls by dose curve; for activity change, negative = inhibition: % is set by controls: 0 for no effect and ±100 for the full control effect); conditions: Drosophila S3 cells, BODIPY lipid droplet/cell ratio, laser cytometry, cells loaded with oleic acid
Method in brief: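 Cells seeded at 5,000 per well were treated with compounds over a concentration series and loaded with oleic acid (400 uM, as added). Lipid droplet fluorescence (488 nm excitation, 500-530 nm channel) was read by laser-scanning cytometry and normalized to 20 uM Triacsin C.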

[3] = target: DNA repair nuclease/redox regulator APEX1 (Homo sapiens) (UniProt P27695); test: qHTS Validation Assay for Inhibitors of the Human Apurinic/apyrimidinic Endonuclease 1 (APE1) (AID 1705; note: potency is the fitted concentration of half-maximal effect;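 for activity change, negative = inhibition: TAMRA fluorescence gain over two minutes as APE1 cuts a quenched THF abasic duplex; % is set by controls: 0 for no effect and ±100 for the full control effect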)
Sequence of DNA repair nuclease/redox regulator APEX1 (Homo sapiens) (P27695 whole entry, looked up): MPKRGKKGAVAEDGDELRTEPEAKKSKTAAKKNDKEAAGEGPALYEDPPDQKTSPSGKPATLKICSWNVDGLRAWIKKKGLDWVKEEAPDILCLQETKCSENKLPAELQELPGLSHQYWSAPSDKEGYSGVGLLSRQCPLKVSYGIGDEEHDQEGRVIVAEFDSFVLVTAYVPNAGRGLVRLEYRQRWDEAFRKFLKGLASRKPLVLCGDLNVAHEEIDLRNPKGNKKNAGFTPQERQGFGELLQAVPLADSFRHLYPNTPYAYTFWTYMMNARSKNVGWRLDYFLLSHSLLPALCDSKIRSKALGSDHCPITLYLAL
Method in brief: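 Substrate: 50 nM final fluorophore/quencher THF-abasic duplex. Enzyme preincubated with compounds 15 min, RT. Progress derived from fluorescence difference, third minus first kinetic read.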

[4] = Counterscreen for APE1 Inhibitors: Fluorescent Dye Displacement Validation Assay (AID 1707); note: potency is the fitted concentration of half-maximal effect;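 for activity change, negative = inhibition: plate controls were ThO with dsDNA and no compound for no effect and ThO without dsDNA for full effect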
Method in brief: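 Signal: ThO fluorescence (ex 480 nm/em 540 nm) on binding 50 nM dsDNA; displacement by test compound reduces it. Conditions: 250 nM dye, 50 mM Tris-HCl pH7.5, 2 mM MgCl2, 50mM NaCl, 0.01% Tween-20.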

[5] = target: Endonuclease 4 (Escherichia coli (strain K12)) (UniProt P0A6C1); test: Counterscreen for APE1 Inhibitors: qHTS Validation Assay for Inhibitors of Endonuclease IV (AID 1708); note: potency is the fitted concentration of half-maximal effect; for activity change, negative = inhibition: % is set by controls: 0 for no effect and ±100 for the full control effect
Method in brief: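 Conditions: 2 nM enzyme, 50 nM TAMRA/BHQ-2 substrate, pH 7.5 Tris buffer with 2 mM MgCl2, RT. Compound preincubation 15 min; readout three fluorescence reads 60 s apart, third-minus-first.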

[6] = qHTS for differential inhibitors of proliferation of Plasmodium falciparum line 7G8 (AID 1815);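 note: parasite growth measured after three days of incubation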; note: potency is the fitted concentration of half-maximal effect;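 for activity change, negative = inhibition: plate controls were vehicle wells for no effect and reference inhibitor wells for full effect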
[7] = qHTS for differential inhibitors of proliferation of Plasmodium falciparum line GB4 (AID 1816); conditions: Potency: Plasmodium falciparum GB4 proliferation inhibition;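 note: parasite growth measured after 72 h incubation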; note: potency is the fitted concentration of half-maximal effect;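 for activity change, negative = inhibition: 0% = vehicle DMSO and -100% = reference inhibitor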
[8] = qHTS for differential inhibitors of proliferation of Plasmodium falciparum line 3D7 (AID 1876); note: potency is the fitted concentration of half-maximal effect
[9] = qHTS for differential inhibitors of proliferation of Plasmodium falciparum line D10 (AID 1877);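 note: parasites grown with compound for 72 h before DNA staining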; note: potency is the fitted concentration of half-maximal effect;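 for activity change, negative = inhibition: plate controls were vehicle wells for no effect and reference inhibitor wells for full effect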
[10] = qHTS for differential inhibitors of proliferation of Plasmodium falciparum line Dd2 (AID 1882); conditions: Potency: Plasmodium falciparum Dd2 proliferation inhibition; note: nearly all actives have a fitted effect of over 65% in size; note: potency is the fitted concentration of half-maximal effect;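 for activity change, negative = inhibition: plate controls were DMSO vehicle for no effect and 0.29 µM artemisinin for full effect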
Method in brief: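 SYBR Green DNA fluorescence (ex 485, em 535 nm) after overnight lysis quantifies parasite growth; compound exposure lasted 72 h at 37 C on infected red cells at 2.5% hematocrit, 0.3% parasitemia (final). Artemisinin 0.29 uM and vehicle wells define normalization.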

[11] = measured here: cell count channel max response
[12] = measured here: lipid channel max response

| Structure (SMILES) | outcome [1] | activity change, negative = inhibition ([2]; at 25.7 µM (top of the series)) | activity change, negative = inhibition ([2]; at 57.5 µM (top of the series)) | max response [2, 11] | max response [2, 12] | Potency [3] | Potency [4] | Potency [5] | Potency [6] | Potency [7] | Potency [8] | Potency [9] | Potency [10] |
| --- | --- | --- | --- | --- | --- | --- | --- | --- | --- | --- | --- | --- | --- |
| CN(C)c1nc(N(C)C)nc(N(C)C)n1 | inactive | -1.28% (inactive) | 7.55% (inactive) and -0.1% (inactive) | 4.02% and 17.6% and 11.3% | 2.91% and 27.7% and 12.4% | inactive | inactive | inactive | inactive | inactive | inactive | inactive | inactive |
| CC1COc2c(N3CCN(C)CC3)c(F)cc3c(=O)c(C(=O)O)cn1c23 (stereo not drawn) | inactive | – | 6.1% (inactive) and 7.75% (inactive) | 10.5% and 11.1% | 20.7% and 20.3% | inactive | inactive | inactive | – | – | – | – | inactive |
| O=C1c2c(O)ccc(O)c2C(=O)c2c(NCCNCCO)ccc(NCCNCCO)c21 | – | 0.282% (inactive) | -5.29% (inactive) | -20.6% and -20.2% | -20.7% and -20.9% | 2 µM (active) | inactive | 2 µM (active) | 1.12 µM (active) | 1.41 µM (active) | 0.398 µM (active) | 1.58 µM (active) | 0.891 µM (active) |
| O=C(c1ccc(F)cc1)C1CCN(CCn2c(=O)[nH]c3ccccc3c2=O)CC1 | inactive | – | 3.6% (inactive) and 3.32% (inactive) | 11.4% and 58.6% | 27.6% and 62% | inactive | inactive | inactive | 3.16 µM (active) | 5.62 µM (active) | 7.08 µM (active) | 3.98 µM (active) | 6.31 µM (active) |
| CCOC(=O)Nc1ccc(NCc2ccc(F)cc2)nc1N | inactive | – | 0.206% (inactive) | 49% | 49.4% | inactive | inactive | inactive | 2.82 µM (active) | 2.82 µM (active) | 3.55 µM (active) | 7.08 µM (active) | 11.2 µM (active) |
| COc1ccc(C2CNC(=O)C2)cc1OC1CCCC1 (stereo not drawn) | inactive | – | – | – | – | inactive | inactive | inactive | – | inactive | inactive | inactive | inactive |
| Nc1c2c(nc3ccccc13)CCCC2 | – | 0.95% (inactive) | 2.49% (inactive) | -0.801% and 25.5% | -0.834% and 27.2% | inactive | inactive | inactive | 10 µM (active) | 10 µM (active) | 8.91 µM (active) | 10 µM (active) | – |
| Cc1ccc(C(=O)Nc2ccc(S(=O)(=O)O)c3cc(S(=O)(=O)O)cc(S(=O)(=O)O)c23)cc1NC(=O)c1cccc(NC(=O)Nc2cccc(C(=O)Nc3cc(C(=O)Nc4ccc(S(=O)(=O)O)c5cc(S(=O)(=O)O)cc(S(=O)(=O)O)c45)ccc3C)c2)c1 | – | – | 2.55% (inactive) and 9.29% (inactive) | -19.7% and 7.39% | -18.9% and 17.7% | 8.91 µM (active) | 4.47 µM (active) | 4.47 µM (active) | – | – | – | – | – |
| Clc1ccccc1C(c1ccccc1)(c1ccccc1)n1ccnc1 | – | 2.04% (inactive) | 9.89% (inactive) | -13.7% and 9.45% | -11.4% and 22.8% | inactive | inactive | – | 0.251 µM (active) | 0.316 µM (active) | 0.447 µM (active) | 0.631 µM (active) | 1.78 µM (active) |
